Screening data (PubChem BioAssay)
Shown are actives, neighbours in structure and some others; about 4.5% of the full set was active somewhere.
Casp7 inh = allosteric or competitive inhibitors of human caspase-7; Potency, µM (series often up to 57.5 µM), usual class: inhibitors; P55210; 75,000 tested, 0.02% active; recombinant caspase-7, Ac-DEVD-AFC fluorescence rate; active means well fitted inhibition curve with a large enough effect in the main read-out, with a control signal flat, not every such curve was filed as active; inconclusive means small, poorly fitted or top-dose-only effect, or a change in a side signal
ERK AVP inh = inhibitors of vasopressin-stimulated ERK signaling pathway; HEK293-V1b, vasopressin-stimulated pERK AlphaScreen; Potency, µM (doses to about 57.5 µM), usual class: inhibitors; 72,000 tested, 0.99% active; further: nearly all actives have a fitted effect of over 55% in size
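qHTS, compounds titrated on V1b-expressing HEK293 cells. Preincubation 30 min at 37C, vasopressin 25 nM for 5 min, lysis 10 min, bead incubation 5 hr at room temperature.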
HEK293 cAMP ctrl = counter-screen for TSHR agonists: cAMP increase in parental HEK293 | Potency, µM (highest dose often 57.1 µM), usual class: activators | AID 938 | 73,000 tested, 2.5% active | parental HEK293 CNG cAMP sensor, membrane potential fluorescence; further: nearly all actives have a fitted effect of over 55% in size
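Parental HEK 293 cells stably expressing a cAMP-gated CNG channel were loaded with membrane potential dye containing 100 uM RO 20-1724 for 60 min. Compound added for 30 min; depolarization read as fluorescence intensity at 590 nm.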
GBA activity = alters purified human glucocerebrosidase activity; purified enzyme, resorufin glucoside fluorescence (screen aimed at inhibitors), 20 min; Potency, µM; P04062; 48,000 tested, 1.1% active; in the data active means potency below about 15 µM; inconclusive means mostly about 16 µM to 33 µM;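 further: the screen sought inhibitors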
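Wild-type enzyme at 0.2 nM final in 50mM citric acid/KH2PO4, 10mM sodium taurocholate, 0.01% tween-20, pH 5.9, with resorufin beta-D-glucopyranoside at 30 uM final. Compounds titrated, 20 min at RT, red fluorescence read; AC50 from titration.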
Caspase-1 inhib = caspase-1 (human) inhibition, allosteric or competitive | Potency, µM (highest dose often 57.5 µM), hits mostly inhibitors | Caspase-1 enzyme, Ac-WEHD-AFC fluorogenic rate | 75,000 tested, 0.03% active | P29466
TSHR ag = activates the human thyroid stimulating hormone receptor; HEK293-CNG-TSHR cells (CNG channel as cAMP sensor), membrane potential dye, cAMP; Potency, µM (top dose mostly 57.1 µM), hits mostly activators; 73,000 tested, 0.48% active; active means well fitted activation curve with a large enough effect in the main read-out, with a control signal flat, not every such curve was filed as active; inconclusive means small, poorly fitted or top-dose-only effect, or a change in a side signal; inactive means no such curve, though single readings can be large or run the other way; reference of the percent scale not stated here;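 further: the control signal comes from parental cells without the receptor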
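HEK 293 cells stably expressing TSHR and a modified CNG channel, with CNG-only parental cells as counterscreen, were preloaded 60 min at room temperature with membrane potential dye containing 100 uM RO 20-1724. Compound exposure was 30 min, and depolarization was read as fluorescence at 590 nm.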
parental cAMP = counter-screen for TSH receptor agonists: cAMP in parental HEK293 cells | shares compounds with TSHR ag | parental HEK293 CNG biosensor, cAMP membrane potential fluorescence | activity change, negative = inhibition, % at 32.9 µM | 150 tested, under 10 active | AID 953
Hits are given with their value; i = inactive; ? = inconclusive; nt = no result given; [ ] = remark or other dose. Unless noted, the call rests on the fitted dose curve; in most records, active means well fitted curve in the direction sought with a large enough effect; inconclusive means small, poorly fitted or top-dose-only effect, or another doubt; inactive means no such curve, though single readings can be large; an effect the other way counts as inactive or inconclusive.

SMILES | Casp7 inh | ERK AVP inh | HEK293 cAMP ctrl | GBA activity | Caspase-1 inhib | TSHR ag | parental cAMP
Cc1nc2ccc(NC(=O)c3ccc(S(=O)(=O)N4CCOCC4)cc3)cc2s1 | i | i | i | nt | i | i | ?
CCc1nc(NC(C)C)c2oc3ccccc3c2n1 | i | i | i | i | i | nt | nt
CC(C)CO/N=C1/C[C@@H](O)[C@@H](O)[C@@H]2[C@@H]3C(=O)N(c4cccc(Oc5ccccc5)c4)C(=O)[C@H]3CC[C@@H]12 | i[11.5 µM] | i[11.5 µM] | i[11.4 µM] | nt | i[11.5 µM] | i[11.4 µM] | nt
COc1ccc(F)cc1S(=O)(=O)n1cc(C)nc1-c1ccccc1 | i | i | i | i | i | i | i
c1cn(-c2ncnc3ccc(-c4ccoc4)cc23)cn1 | i | i | i | nt | i | i | nt
Cc1ccccc1-n1nc(C)c2cc(C(=O)N3CCN(S(=O)(=O)c4ccc(F)cc4)CC3)sc21 | i | i | i | i | i | 16µM | i
CN1C(=O)C2C=CC1C1C(=O)N(c3ccccc3)C(=O)C21 (stereo not given) | i | i | i | nt | i | i | i
CCN(c1ccccc1)S(=O)(=O)c1ccc(Oc2ccc(-n3ccnc3)cc2)nc1 | i | i | i | i | i | 25µM | i
Cc1ccccc1-c1cc(-n2ccnc2)ncn1 | i | i | i | nt | i | i | nt
O=C(O)c1cc2c(cc1S(=O)(=O)O)[C@H]1[C@@H]([C@H]3[C@H]2[C@@]2(Cl)C(Cl)=C(Cl)[C@]3(Cl)C2(Cl)Cl)[C@]2(Cl)C(Cl)=C(Cl)[C@@]1(Cl)C2(Cl)Cl | i[11.5 µM] | i[11.5 µM] | i[11.4 µM] | nt | i[11.5 µM] | i[11.4 µM] | nt
COc1ccc2c(C)cc(=O)oc2c1C | i | i | i | nt | i | i | i
O=C(Nc1ccc(N2CCOCC2)cc1)C1CC1 | i | i | i | i | i | i | i
Cc1nc2ccc(Br)cn2c(=O)c1Cl | i | i | i | nt | i | i | i
O=S(=O)(O)[C@@H](c1ccccc1)[C@@H](O)c1ccccc1 | i[11.5 µM] | i[11.5 µM] | i[11.4 µM] | nt | i[11.5 µM] | i[11.4 µM] | nt
Cc1ccc(C)c(Cn2c(C(C)O)nc3ccccc32)c1 (stereo not given) | i | i | i | i | i | 4µM | i
CCCCC(=O)N(Cc1ccc(-c2ccccc2-c2nn[nH]n2)cc1)C(C(=O)O)C(C)C (stereo not given) | i | i | nt | nt | i | nt | nt
Nc1nc(Cl)nc2c1ncn2[C@@H]1O[C@@H](COP(=O)(O)OP(=O)(O)OP(=O)(O)O)[C@@H](O)[C@H]1O | i | i | i | nt | i | nt | nt
C[N+]1(C)CCC[C@H]1C(=O)[O-] | i | i | i | nt | i | nt | nt
CC(C)CC(=O)Nc1cccc(-c2cn3ccsc3n2)c1 | i | 16µM | i | nt | i | 16µM | i
COc1cccc(C(c2nnnn2Cc2ccccc2)N2CCN(C(=O)c3ccco3)CC2)c1OC (stereo not given) | i | i | i | i | i | 25µM | i
Nc1ccc2c(c1)COc1ccccc1O2 | i | i | i | i | i | i | i
COc1ccc(Br)cc1CNC(=O)C1CCN(S(=O)(=O)N2CCCCC2)CC1 | i | i | i | i | i | i | i
Cn1c(O)c(N=N/C(=N/c2ccccn2)c2ccccn2)c2cc(Br)ccc21 | i | nt | i | nt | i | ? | nt
Cc1cnc(CNc2cc(-c3ccccc3Cl)ncn2)cn1 | i | i | ? | nt | i | ? | nt
CSCC[C@H](C=O)NC(=O)[C@H](CC(C)C)NC(=O)[C@H](CC(C)C)NC(C)=O | i | i | i | nt | i | i | nt
SMILES | Casp7 inh | ERK AVP inh | HEK293 cAMP ctrl | GBA activity | Caspase-1 inhib | TSHR ag | parental cAMP
O=C(c1cc2ccccc2cc1OCC(O)CN1CCCCC1)N1CCCCC1 (stereo not given) | i | i | ? | nt | i | ? | nt
O=C(Nc1ccc(N2CCOCC2)cc1)NC1CCCCC1 | i | nt | i | nt | i | i | nt
COC(=O)[C@@]1(Cc2ccc(OC)cc2)[C@H]2c3cc(C(=O)N4CCCC4)n(CCn4cc([N+](=O)[O-])nc4C)c3C[C@H]2CN1C(=O)c1ccccc1 | i | i | i | nt | i | i | nt
Cc1nn(-c2ccccc2)c(N2CCCC2)c1/C=N/n1cnc2scc(-c3ccccc3)c2c1=O | i | i | i | i | i | 3.2µM | i
O=C1N(c2ccccc2)C2CS(=O)(=O)CC2N1c1ccc(Cl)c(Cl)c1 (stereo not given) | i | nt | i | nt | i | i | i
COc1ccc(-c2ccc(-c3noc(C)n3)c(OC)n2)cc1 | i | i | i | i | i | 3.2µM | i
COCCn1c(C(=O)N2CCCC2)cc2c1C[C@H]1CN(C(=O)c3ccccc3)[C@@](Cc3ccc(OC)cc3)(C(=O)OC)[C@@H]21 | i | i | ? | nt | i | ? | nt
CC1(c2ccccn2)Nc2ccccc2-c2nc3ccccc3n21 (stereo not given) | ? | i | i | i | nt | 16µM | i
O=c1oc(-c2ccco2)nc2c1cnn2-c1ccccc1 | i | i | i | i | i | i | nt
O=S1(=O)N=C(Oc2ccccc2)c2ccccc21 | i | i | i | nt | i | i | i
